These results are taken from PubChem BioAssay (EPA / NIEHS).

Test [1] in a line: ACEA_ER_80hr: ACEA Biosciences xCELLigence Real-Time Cell Analysis on Estrogen Receptor Agonism for Proliferation (AID 2282667; active = hit-call score of the fitted dose curve at least 0.9, where 1 is the maximum). The following applies: T47D proliferation, impedance (xCELLigence), 80 h. An outline of the steps:
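Real-time electrical impedance tracked growth of the human breast line T47D, with the 80 h post-dosing value used. Dosing spanned eight 1:4 steps down from a 100 uM final top concentration, run in duplicate.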

The nature of test [2]: ATG_CRE_CIS: Attagene CIS-FACTORIAL HepG2 Assay for human cAMP Responsive Element (CRE) binding protein 3 (AID 2282926). Particulars: HepG2 CRE cis-reporter, Attagene multiplexed mRNA; actives raise or lower the signal. An outline of the steps:
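Assay format: transient reporter transfection of HepG2, 24 h treatment, total RNA isolation with DNase I step. Reporter abundance read by fluorescence after PCR and capillary separation; DMSO-normalised gain or loss fitting.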

Test [3] has as its target CCAAT/enhancer-binding protein beta (Homo sapiens) (UniProt P17676). Put plainly: ATG_C_EBP_CIS: Attagene CIS-FACTORIAL HepG2 Assay for human CCAAT/Enhancer Binding Protein (C/EBP) beta (AID 2282927). Particulars: HepG2 Attagene cis-factorial transcription factor reporter; actives raise or lower the signal. An outline of the steps:
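Changes in reporter mRNA, rather than exogenous chimeric receptor activity, reflect native C/EBP signalling in transfected HepG2 cells dosed for 24 h; transcripts are detected by RT-PCR and capillary electrophoresis.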

The nature of test [4]: ATG_CMV_CIS: Attagene CIS-FACTORIAL HepG2 Assay for human CMV (Internal Marker) (AID 2282928).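 Note: endpoint acts as a background internal control marker rather than a target.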 Particulars: HepG2 CMV promoter reporter, transcription factor profiling; actives raise or lower the signal. An outline of the steps: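 Reporter transcripts from transfected HepG2 cells are isolated after 24 h of chemical dosing, reverse-transcribed and amplified. Fragments labeled with 6-FAM are cut with HpaI and quantified by capillary electrophoresis; DMSO defines baseline.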

Test [5] has as its target Aryl hydrocarbon receptor (Homo sapiens) (UniProt P35869). Put plainly: ATG_Ahr_CIS: Attagene CIS-FACTORIAL HepG2 Assay for human Aryl Hydrocarbon Receptor (Ahr) (AID 2282930). The following applies: HepG2 AhR cis-factorial reporter transcription; actives raise or lower the signal. The method in brief: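 HepG2, transient MRTU (cis) transfection, 24 h exposure. RNA → cDNA → PCR → 6-FAM primer extension → HpaI 2 h 37 C → CE. Fit: bidirectional, DMSO baseline.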

Test [6] is described as follows: ATG_AP_1_CIS: Attagene CIS-FACTORIAL HepG2 Assay for human Activator Protein 1 (AP-1) (AID 2282931). The following applies: HepG2 Attagene cis-factorial AP-1 reporter mRNA; actives raise or lower the signal. An outline of the steps:
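Bidirectional concentration-response fitting against DMSO controls. Underlying signal: reporter mRNA from cis-promoter constructs in transiently transfected HepG2, measured after 24 h by RT-PCR and capillary electrophoresis.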

A short description of test [7]: ATG_AP_2_CIS: Attagene CIS-FACTORIAL HepG2 Assay for human Activator Protein 2 (AP-2) (AID 2282932). The following applies: HepG2 AP-2 cis-reporter, Attagene transcription factor profiling; actives raise or lower the signal. The method in brief:
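Transiently transfected HepG2 cells are exposed to chemical for 24 h. Reporter transcripts are then measured as fluorescence following RT-PCR and capillary separation, and gain- or loss-of-signal is fitted relative to DMSO.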

The target of test [8] is Retinoic acid receptor alpha (Homo sapiens) (UniProt P10276). Put plainly: ATG_DR5_RAR_CIS: Attagene CIS-FACTORIAL HepG2 Assay for human Retinoic Acid Receptor Alpha (RARE), DR5 submotif (AID 2282934).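 For AC50: reporter responds to endogenous RAR alpha beta and gamma in HepG2 not RARA alone.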 The following applies: HepG2 Attagene cis-factorial RARE DR5 reporter, mRNA; actives raise or lower the signal. The method in brief: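 HepG2, transient cis-reporter transfection, 24 h exposure. mRNA readout: RT-PCR, FAM label, HpaI cut, capillary electrophoresis. DMSO baseline, gain/loss fitting.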
Retinoic acid receptor alpha (Homo sapiens), sequence (P10276 whole entry, looked up): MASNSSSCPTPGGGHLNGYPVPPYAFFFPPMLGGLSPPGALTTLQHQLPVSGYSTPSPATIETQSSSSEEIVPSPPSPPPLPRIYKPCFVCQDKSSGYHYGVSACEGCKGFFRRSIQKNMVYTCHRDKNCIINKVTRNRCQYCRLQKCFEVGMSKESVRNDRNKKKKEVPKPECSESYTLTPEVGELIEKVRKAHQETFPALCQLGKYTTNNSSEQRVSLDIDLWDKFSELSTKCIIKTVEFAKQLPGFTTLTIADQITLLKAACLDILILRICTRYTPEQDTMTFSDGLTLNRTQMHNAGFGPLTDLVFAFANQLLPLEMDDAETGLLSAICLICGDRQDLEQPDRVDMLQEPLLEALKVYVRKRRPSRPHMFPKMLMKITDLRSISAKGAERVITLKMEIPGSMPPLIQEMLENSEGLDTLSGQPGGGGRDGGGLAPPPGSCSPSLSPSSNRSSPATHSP

In test [9] the target is Transcription factor E2F1 (Homo sapiens) (UniProt Q01094). Put plainly: ATG_E2F_CIS: Attagene CIS-FACTORIAL HepG2 Assay for human E2F Transcription Factor 1 (AID 2282935). Particulars: HepG2 Attagene cis-reporter, E2F reporter RNA transcripts; actives raise or lower the signal. The method in brief:
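Fluorescent RT-PCR products, digested with HpaI for 2 h at 37 C, are separated by capillary electrophoresis. Source RNA comes from transfected HepG2 cultures treated for 24 h.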

Test [10] in a line: ATG_E_Box_CIS: Attagene CIS-FACTORIAL HepG2 Assay for human Enhancer Box (E-box) (AID 2282936). Particulars: HepG2 E-box cis-reporter transcription, actives raise or lower the signal. An outline of the steps: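 Fluorescent reporter fragments separated by capillary electrophoresis gave the signal; mRNA came from HepG2 cells transfected with cis-element reporters and treated 24 h. Curves fitted bidirectionally relative to DMSO controls.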

A short description of test [11]: ATG_M_61_CIS: Attagene CIS-FACTORIAL HepG2 Assay for M61 Transcription Factor (Internal Marker) (AID 2282937). Particulars: HepG2 Attagene CIS-FACTORIAL M61 internal marker reporter; actives raise or lower the signal. An outline of the steps: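 Fluorescence from labelled cDNA fragments, separated by capillary electrophoresis, quantifies reporter induction. HepG2 cells bearing transiently transfected cis-promoter MRTUs were incubated with test chemical for 24 h; DMSO defined baseline for gain/loss fitting.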

Test [12] can be described thus: ATG_M_19_CIS: Attagene CIS-FACTORIAL HepG2 Assay for M19 Transcription Factor (Internal Marker) (AID 2282939). Particulars: HepG2 Attagene CIS-FACTORIAL M19 internal marker reporter; actives raise or lower the signal. An outline of the steps:
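HepG2 cells transiently transfected with cis-regulated multiple reporter transcription units were dosed for 24 h; reporter mRNA was quantified by RT-PCR, 6-FAM primer-extension labelling, HpaI digestion and capillary electrophoresis, with bidirectional fitting against DMSO baseline.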

A short description of test [13]: ATG_ERE_CIS: Attagene CIS-FACTORIAL HepG2 Assay for Estrogen Response Element (ERE) (AID 2282940). The following applies: HepG2 ERE cis-reporter, Attagene RNA transcript; actives raise or lower the signal. The method in brief: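 HepG2 cells transiently transfected with cis-promoter-driven multiplexed reporter transcription units report endogenous TF activity. After 24 h compound exposure, reporter mRNA is quantified by RT-PCR with capillary electrophoresis fluorescence; bidirectional fitting versus DMSO baseline.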

A short description of test [14]: ATG_Ets_CIS: Attagene CIS-FACTORIAL HepG2 Assay for human Erythroblast Transformation Specific (ETS) (AID 2282941). Particulars: HepG2 ETS cis-reporter transcription, actives raise or lower the signal. The method in brief: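 Bidirectional fit versus DMSO of reporter mRNA signal, detected by RT-PCR and capillary electrophoresis in HepG2 cells transiently transfected with cis-element reporters and dosed 24 h.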

Test [15] deals with Hepatocyte nuclear factor 3-beta (Homo sapiens) (UniProt Q9Y261). Put plainly: ATG_FoxA2_CIS: Attagene CIS-FACTORIAL HepG2 Assay for human Forkhead box A2 (FOXA2) (AID 2282942). The following applies: HepG2 cis-reporter transcription factor activity, 24 h; actives raise or lower the signal. An outline of the steps: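 In transiently transfected human HepG2 cells, promoter-driven reporter mRNA levels after 24 h chemical exposure are determined via RT-PCR with capillary electrophoresis. DMSO serves as baseline for bidirectional fitting.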
Hepatocyte nuclear factor 3-beta (Homo sapiens), sequence (Q9Y261 whole entry, looked up): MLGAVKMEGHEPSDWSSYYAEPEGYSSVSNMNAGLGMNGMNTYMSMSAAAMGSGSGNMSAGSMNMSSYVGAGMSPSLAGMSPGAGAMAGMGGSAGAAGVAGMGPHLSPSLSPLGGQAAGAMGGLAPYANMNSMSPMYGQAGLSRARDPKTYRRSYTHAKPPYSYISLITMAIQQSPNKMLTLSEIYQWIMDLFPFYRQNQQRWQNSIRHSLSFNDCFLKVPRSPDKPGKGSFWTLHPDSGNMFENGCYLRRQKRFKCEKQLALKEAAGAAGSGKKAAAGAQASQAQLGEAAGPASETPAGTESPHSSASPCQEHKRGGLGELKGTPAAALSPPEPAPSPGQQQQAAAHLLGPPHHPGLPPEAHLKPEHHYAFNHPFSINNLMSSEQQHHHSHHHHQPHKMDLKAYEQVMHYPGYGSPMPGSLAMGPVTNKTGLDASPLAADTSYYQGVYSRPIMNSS

Test [16] can be described thus: ATG_FoxO_CIS: Attagene CIS-FACTORIAL HepG2 Assay for human Forkhead box O (FoxO) (AID 2282943). Particulars: HepG2 Attagene cis-reporter, FoxO element, mRNA; actives raise or lower the signal. The method in brief:
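Human hepatoma HepG2 cells carry transiently introduced reporter transcription units controlled by cis promoter elements. Chemical treatment lasted 24 h, and mRNA signal was compared with DMSO.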

Test [17] can be described thus: ATG_GATA_CIS: Attagene CIS-FACTORIAL HepG2 Assay for human GATA Binding Protein (AID 2282944). The following applies: HepG2 GATA cis-element reporter, Attagene multiplex mRNA; actives raise or lower the signal. An outline of the steps: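 HepG2 cells transiently transfected with multiplexed cis-element reporter units reflecting endogenous transcription factor activity; reporter mRNA measured after 24 h dosing by RT-PCR, 6-FAM labeling, HpaI digestion and capillary electrophoresis. Bidirectional fitting versus DMSO baseline.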

Test [18] can be described thus: ATG_BRE_CIS: Attagene CIS-FACTORIAL HepG2 Assay for human Bone Morphogenetic Protein (BMP) Response Element (BRE) (AID 2282933). The following applies: HepG2 BMP response element reporter, Attagene transcription factor profiling; actives raise or lower the signal. The method in brief:
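HepG2 cells transiently transfected with multiplexed cis-element reporter units were dosed with chemical for 24 h. Reporter mRNA was measured by RT-PCR with fluorescent labelling, HpaI digestion and capillary electrophoresis; bidirectional fitting relative to DMSO.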

Test [19] is described as follows: ATG_EGR_CIS: Attagene CIS-FACTORIAL HepG2 Assay for human Early Growth Response 1 (EGR1) (AID 2282938). The following applies: HepG2 Attagene CIS-FACTORIAL EGR reporter mRNA; actives raise or lower the signal. The method in brief: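 Cell-based multiplex transcription assay: HepG2 carrying transfected cis-element reporter units, 24 h chemical treatment. Fluorescence from capillary electrophoresis of RT-PCR products gives mRNA levels; fitting is bidirectional relative to DMSO.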

SMILES strings stand for the structures. Records with an inconclusive call do not appear. The source made the active and inactive calls. Rule for the calls, unless noted: active = hit-call score of the fitted dose curve at least 0.9, where 1 is the maximum; inactive = score below 0.9.

CCAAT/enhancer-binding protein beta (Homo sapiens), sequence (P17676 whole entry, looked up): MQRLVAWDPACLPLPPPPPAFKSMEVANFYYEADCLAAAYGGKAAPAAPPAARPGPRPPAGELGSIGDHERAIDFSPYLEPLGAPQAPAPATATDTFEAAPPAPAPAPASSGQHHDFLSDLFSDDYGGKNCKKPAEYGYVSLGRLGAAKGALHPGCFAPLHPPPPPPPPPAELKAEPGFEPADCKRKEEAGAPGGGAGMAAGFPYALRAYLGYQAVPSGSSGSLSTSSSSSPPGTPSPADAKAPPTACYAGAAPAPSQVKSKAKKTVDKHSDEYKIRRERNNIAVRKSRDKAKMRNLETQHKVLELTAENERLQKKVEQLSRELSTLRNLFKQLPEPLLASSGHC
Aryl hydrocarbon receptor (Homo sapiens), sequence (P35869 whole entry, looked up): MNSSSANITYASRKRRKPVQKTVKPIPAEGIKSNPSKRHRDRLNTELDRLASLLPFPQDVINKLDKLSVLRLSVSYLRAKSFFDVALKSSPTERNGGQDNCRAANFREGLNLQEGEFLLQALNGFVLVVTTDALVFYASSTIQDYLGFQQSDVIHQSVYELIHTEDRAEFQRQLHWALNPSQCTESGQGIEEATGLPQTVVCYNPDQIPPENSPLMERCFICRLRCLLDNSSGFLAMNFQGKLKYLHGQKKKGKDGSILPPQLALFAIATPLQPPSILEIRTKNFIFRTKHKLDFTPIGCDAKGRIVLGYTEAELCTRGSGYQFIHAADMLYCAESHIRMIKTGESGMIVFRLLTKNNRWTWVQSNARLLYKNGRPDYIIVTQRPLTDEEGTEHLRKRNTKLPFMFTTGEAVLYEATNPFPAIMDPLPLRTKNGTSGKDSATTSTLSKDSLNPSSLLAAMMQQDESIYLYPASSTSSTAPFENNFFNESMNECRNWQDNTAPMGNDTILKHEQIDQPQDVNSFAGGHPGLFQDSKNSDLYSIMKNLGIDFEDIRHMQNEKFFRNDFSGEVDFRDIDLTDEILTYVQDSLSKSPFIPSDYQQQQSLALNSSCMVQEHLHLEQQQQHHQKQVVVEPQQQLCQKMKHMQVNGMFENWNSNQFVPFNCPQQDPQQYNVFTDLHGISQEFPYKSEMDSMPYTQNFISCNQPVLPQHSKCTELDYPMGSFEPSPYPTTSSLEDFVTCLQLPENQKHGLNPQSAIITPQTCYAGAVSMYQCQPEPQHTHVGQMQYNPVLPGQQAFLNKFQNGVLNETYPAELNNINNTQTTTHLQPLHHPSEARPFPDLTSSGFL
Transcription factor E2F1 (Homo sapiens), sequence (Q01094 whole entry, looked up): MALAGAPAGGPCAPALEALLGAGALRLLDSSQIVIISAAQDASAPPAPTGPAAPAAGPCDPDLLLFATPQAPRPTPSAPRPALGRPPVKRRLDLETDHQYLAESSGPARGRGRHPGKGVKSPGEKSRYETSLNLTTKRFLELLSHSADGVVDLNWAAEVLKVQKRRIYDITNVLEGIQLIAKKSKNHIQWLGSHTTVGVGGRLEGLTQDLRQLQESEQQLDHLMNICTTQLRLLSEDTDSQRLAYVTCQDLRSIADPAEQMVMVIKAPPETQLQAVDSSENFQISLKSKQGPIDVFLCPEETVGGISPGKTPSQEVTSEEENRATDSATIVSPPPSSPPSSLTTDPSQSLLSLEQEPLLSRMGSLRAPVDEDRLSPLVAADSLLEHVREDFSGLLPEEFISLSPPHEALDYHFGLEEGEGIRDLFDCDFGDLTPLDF

Consider `COC(=O)C=Cc1ccccc1`, for which the result in test [1], in test [2], in test [3], in [4], in test [5] and in test [6] was inactive. In addition, the outcome in test [7], in test [8], in test [9], in test [10], in test [11] and in [12] was inactive. For the same compound, the compound was classed as inactive in test [13], in test [14], in [15], in test [16] and in test [17].
Consider `CN(C)c1ccc2nc3ccc(=[N+](C)C)cc-3sc2c1`, for which the compound was called inactive in test [1], in test [2], in test [3], in [7], in [8] and in test [9]. The compound was called inactive in [11], in test [19], in test [12], in [13], in test [15] and in test [16]. In addition, the outcome in [17] was inactive. The AC50 in test [4] is 1.69 µM (active); in test [5], 5.2 µM (active); in test [6] it was 19.8 µM (active); in [18], 12.2 µM (active); in test [10] it was 16.7 µM (active).
Turning to `C=Cc1ccc(OC(C)=O)cc1`, the call in test [1], in test [2], in [3], in test [5], in [6] and in test [7] was inactive. The call in test [18], in test [8], in test [9], in test [10], in test [11] and in [19] was inactive. The result in test [12], in test [14], in [15], in test [16] and in [17] was inactive. Moreover, the AC50 in test [4] is 13.1 µM (active); in test [13], 35.9 µM (active).
With `c1ccc(Nc2cccc3ccccc23)cc1`, the call in [1], in [5], in test [7], in test [10], in test [11] and in test [15] was inactive. Besides, in [17], the compound was called inactive. For the same compound, the AC50 in test [2] was 48.3 µM (active); in test [3], 45.7 µM (active); in [4], 33.4 µM (active); in test [18], 49.2 µM (active); in [8] it was 33.4 µM (active); in test [9], 33.4 µM (active). Besides, the concentration at half-maximal activity (AC50) in test [19] is 46.8 µM (active); in test [12], 47.9 µM (active); in [13] it was 2.06 µM (active); in test [14], 33.4 µM (active); in test [16], 53.2 µM (active).
Consider `CCCCCCCCCCCCC`, for which the result in [1], in test [2], in test [3], in test [4], in [5] and in test [6] was inactive. For the same compound, the call in [7], in test [18], in [8], in test [9], in [10] and in test [11] was inactive. Also, the result in [19], in [12], in test [13], in [15], in [16] and in test [17] was inactive.
With `CC(C)(O)Cc1ccccc1`, the compound was classed as inactive in test [1], in [2], in test [3], in test [4], in [5] and in test [7]. Also, the outcome in test [18], in [8], in [9], in [11], in test [19] and in test [12] was inactive. Besides, the outcome in test [14], in test [15], in [16] and in test [17] was inactive.
On to `CCN1CCCC1=O`, for which the compound was classed as inactive in test [1], in test [2], in test [3], in test [4], in test [5] and in test [6]. Further, the compound was classed as inactive in [7], in test [18], in [8], in [9], in [10] and in [11]. For the same compound, the call in test [19], in [12], in test [13], in test [14], in test [15] and in test [16] was inactive. Besides, in test [17], the call was inactive.
Regarding `CCCCC(CC)COS(=O)(=O)O` (centres undefined), the compound was classed as inactive in test [1], in [2], in test [3], in test [4], in test [5] and in test [6]. For the same compound, the compound was called inactive in test [7], in test [18], in test [8], in test [9], in test [10] and in [11]. Moreover, the result in test [19], in test [12], in test [13], in test [14], in test [15] and in test [16] was inactive. In test [17], the call was inactive.
